High-throughput results as filed in PubChem BioAssay.
A selection: hits, their analogues and other compounds. The true share with any hit is near 1.6%.
dFosB act: enhances mouse delta FosB homodimer DNA binding; P13346; purified delta FosB, TAMRA-CDK5 oligo fluorescence polarization; percent of positive-control signal above neutral wells; activation, % at 25 µM; actives 0.99% (n = 340,000);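 active = mean activation above about 17%, with every replicate also reaching it, limit read from the data, passing the limit was not always enough; inconclusive = only one of the two conditions met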
Dyrk1A ADPGlo: inhibitors of rat Dyrk1A kinase; Q63470; ADP-Glo luminescence, NFATc1 peptide; inhibition, % at 12.5 µM; actives 0.43% (n = 310,000); in the data active = inhibition above about 50%;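 note: plate controls were vehicle with enzyme for no effect and no enzyme for full effect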
B2AR ag: human beta-2 adrenergic receptor agonism by FAP. Am2.2-beta2AR cells, FAP receptor internalization, flow cytometry. P07550. actives 0.43% (n = 340,000). response, % (no concentration beside the values);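 active = response above a set limit, near 3 SD of response in nonfluorescent compounds, cut at about 42% in these data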
Target sequence (P07550 whole entry, looked up): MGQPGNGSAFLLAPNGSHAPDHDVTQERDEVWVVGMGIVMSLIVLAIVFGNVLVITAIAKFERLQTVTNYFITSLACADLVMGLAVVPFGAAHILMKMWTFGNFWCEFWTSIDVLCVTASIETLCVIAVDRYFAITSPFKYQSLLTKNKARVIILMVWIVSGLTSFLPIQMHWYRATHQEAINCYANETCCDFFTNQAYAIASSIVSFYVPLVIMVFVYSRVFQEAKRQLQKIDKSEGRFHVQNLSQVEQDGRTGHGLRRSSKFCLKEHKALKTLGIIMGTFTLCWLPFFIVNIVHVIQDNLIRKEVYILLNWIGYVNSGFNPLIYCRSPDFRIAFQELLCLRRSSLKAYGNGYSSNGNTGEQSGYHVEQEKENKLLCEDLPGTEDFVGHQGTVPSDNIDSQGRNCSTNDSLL
Bfl-1 A1 inh: inhibitors of the anti-apoptotic protein A1, read as caspase activation | actives 0.066% (n = 330,000) | caspase activation, % (concentration not given with the values) | AID 2462 | MEF A1-2A-BIM cells, Caspase-Glo 3/7 luminescence, 3 h; percent of clofoctol response, vehicle zero;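 active = over half of replicate activation scores above 10%, or exactly half above 10 with the replicate mean above 10; inconclusive = replicate mean below 10 yet half the replicates above 10; inactive = over half of replicates below 10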
Numbers without * were called inactive; ? = inconclusive; · = no result given.

SMILES	dFosB act	Dyrk1A ADPGlo	B2AR ag	Bfl-1 A1 inh
Cc1ccccc1C(=O)Nc1nc(-c2cccnc2)cs1	8	8	2	1
O=C(CSc1ncccc1C(=O)O)NC1CCCCC1	3	3	0	5.5*
O=Cc1nccc2ccccc12	0	-3	61*	·
CC(=O)Nc1ccc(NC(=O)CSc2nnnn2-c2ccc3c(c2)OCCO3)cc1	87*	-7	7	0
CCN(CC(=O)NCc1ccc(F)cc1)C(=O)CN1CCN(c2ccc(OC)cc2)CC1	-7	-3	15	0
O=[N+]([O-])c1cc(CN2CCN(c3ccccc3)CC2)c(O)c2ncccc12	-4	-5	44*	0
CC(OC(=O)c1ccc(NC(=O)CC#N)cc1)C(=O)NC(=O)NC1CCCCC1 (stereo not drawn)	58*	-1	13	0
CC(OC(=O)/C=C/c1ccccc1Cl)C(=O)NC1CCCCC1C (stereo not drawn)	0	5	-3	1
Cc1ccc(S(=O)(=O)N2CCOCC2)cc1C(=O)N1CCN(c2ncccn2)CC1	-10	2	-3	·
COc1ccc(OC)c(-c2csc(NC(=O)COC(=O)c3ccc(NC(=O)CC#N)cc3)n2)c1	-11	1	42*	1
COc1cc(/C=C(/C#N)C(=O)NCCc2c[nH]c3ccccc23)ccc1OCc1ccccc1F	-7	5	3	9.4*
O=C(CNC(=O)c1ccccc1F)NCC(c1cccs1)N1CCOCC1 (stereo not drawn)	0	6	-7	1
O=C1C(=O)c2ccc(-c3ccccc3)cc2-c2ccccc21	0	6	61*	3
CCOc1ccc(-n2c(C)cc(C(=O)CCl)c2C)cc1	-3	·	46*	0
COc1ccc2[nH]c3c(=O)n(CCCC(=O)NC4CCCCC4C)c(=S)[nH]c3c2c1 (stereo not drawn)	52*	-1	-6	0
CSc1nc(N)nc2c1ncn2CC(=O)NCc1ccc2c(c1)OCO2	20*	1	-3	-1
O=C(N/N=C/c1ccc(Cl)cc1Cl)c1ccc2nc[nH]c2c1	1	3	-5	3
CC(Oc1cccc(Br)c1)C(=O)NNC(=O)CCS(=O)(=O)c1ccccc1 (stereo not drawn)	-3	·	1	0
COc1ccc(-c2cc(C(F)(F)F)nc(S(C)(=O)=O)n2)cc1	-11	5	35	0
CNc1nc(N/N=C/c2cc([N+](=O)[O-])ccc2F)nc(Nc2ccccc2)n1	94*	16	27	·
O=C(/C=C/c1cccc([N+](=O)[O-])c1)OCC1CCCO1 (stereo not drawn)	-4	-7	5	0
c1cc2ccc3ccc(-n4cnnn4)c4ccc(c1)c2c34	25*	17	7	0
CC1(C)CC(=O)C(C(C2=C(O)CC(C)(C)CC2=O)c2cccs2)C(=O)C1 (stereo not drawn)	-5	-2	68*	0
COC(=O)c1ccc(C2c3[nH]c4ccccc4c3C[C@H]3C(=O)N(C4CCN(Cc5ccccc5)CC4)CC(=O)N23)cc1 (stereo partly drawn)	55*	-5	20	-1
O=C1Nc2ccc(Br)cc2/C1=C/C(=O)c1ccc2c(c1)OCO2	-9	-3	55*	?
SMILES	dFosB act	Dyrk1A ADPGlo	B2AR ag	Bfl-1 A1 inh
CC(C)COc1cccc(-c2cc(C(=O)N/N=C/c3ccncc3)c3ccccc3n2)c1	-3	·	51*	-1
Cc1ccc(NC(=O)CNc2cccc(Br)c2)cc1S(=O)(=O)N1CCOCC1	-14	-3	-4	-1
CCC(=O)NCCc1nc2cc(NC(=O)c3cccc([N+](=O)[O-])c3)ccc2n1C	2	-2	-2	-1
C/C(=C\C(=O)c1ccc(Br)cc1)NCc1ccccc1	-1	1	46*	0
CC1Cc2cc(S(=O)(=O)N3CCC(C(=O)N(C)Cc4ccco4)CC3)ccc2N1C(=O)C1CCC1 (stereo not drawn)	-6	-1	-13	0
COc1ccc2oc(C(=O)OCC(=O)NCCc3ccccc3)c(C)c2c1	6	3	-22	1
C#CCOCCOCCOCCNc1nc(N2CCN(C(=O)[C@H]([C@@H](C)CC)n3cc([C@@H](N)Cc4ccc(O)cc4)nn3)CC2)nc(N2CCN(C(=O)[C@H](Cc3cc4ccccc4[nH]3)n3cc([C@@H](N)CC(C)C)nn3)CC2)n1	23*	10	2	0
COc1ccc(C(=O)/C(C#N)=N/Nc2ccccc2[N+](=O)[O-])cc1	-2	-4	-2	0
COc1cccc(-c2sc3cc(OC)c(OC)cc3c2-c2ccc(OCCN3CCCCC3)cc2)c1	34*	1	21	·
Cn1c(=O)c(C(=O)NNC(=O)c2cccc(Cl)c2)c(O)c2ccccc21	5	2	77*	0
COc1ccc(NC(=O)O/N=C/c2ccccc2)cc1	16*	-2	-6	-4
Nc1nc(SCCO)[nH]c(=O)c1NC(=O)c1ccc(Br)o1	-7	-3	-1	1
CCN(CC)Cc1cc(Nc2ccnc3cc(Cl)ccc23)ccc1O	44*	34	37	1
COc1ccc(C2NCCc3c2[nH]c2ccccc32)cc1CSc1nc2ccccc2s1 (stereo not drawn)	80*	-2	23	0
O=C(COC(=O)C(CO)NS(=O)(=O)c1ccc(Br)cc1)Nc1ccc2c(c1)OCCO2 (stereo not drawn)	0	-1	-8	-1
CC(C)(C)c1ccc(S(=O)(=O)N2CCc3nc4ccccc4c(C(=O)O)c3C2)cc1	-10	-2	9	0
CSc1ccc(S(=O)(=O)NCC(=O)OCC(=O)N(C)C2CCCCC2)cc1[N+](=O)[O-]	2	-4	-7	0
O=C(N[C@H]1C/C=C\C[C@H](CC(=O)N(CCO)Cc2ccccc2)C(=O)N[C@H](Cc2c[nH]c3ccccc23)COC1=O)OCC1c2ccccc2-c2ccccc21	5	7	-1	0
CC(C)Cc1cc(C(=O)N2CCCC(CO)(Cc3ccc(F)cc3F)C2)n[nH]1 (stereo not drawn)	-10	0	-4	0
COc1ccc(NC2=C(NCCO)C(=O)c3ccccc3C2=O)cc1	-2	2	66*	-1
